# The full list was thinned out, with the strongest signals kept by preference.
# How the values were obtained:
# Assay in all cases: glycan array binding signal (z-score within array); higher = stronger binding
# Details in all cases: glycan notation: IUPAC condensed, linker removed
# [1] = target: Fuc(a1-2)Gal(b1-3)GlcNAc(b1-2)Man(a1-3)[Fuc(a1-2)Gal(b1-3)GlcNAc(b1-2)Man(a1-6)]Man(b1-4)GlcNAc(b1-4)GlcNAc
# Method in brief: (§1)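 Negative Z-scores can be read as non-binding. The Z-score is calculated within each array and then averaged across arrays of one protein sequence at different concentrations or buffers and across linkers. Arrays, 3228 in all, were curated from the Consortium for Functional Glycomics database and kept only where the protein sequence was available.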
# [2] = target: Fuc(a1-2)Gal(b1-3)GlcNAc(b1-3)[Neu5Ac(a2-6)Gal(b1-4)GlcNAc(b1-6)]Gal(b1-4)Glc
# Method in brief: as §1
# [3] = target: Fuc(a1-2)Gal(b1-4)Fuc(a1-3)]GlcNAc(b1-2)Man(a1-3)[Fuc(a1-2)Gal(b1-4)[Fuc(a1-3)]GlcNAc(b1-2)Man(a1-6)]Man(b1-4)GlcNAc(b1-4)GlcNAc
# Method in brief: as §1
# [4] = target: Fuc(a1-2)Gal(b1-4)GlcNAc(b1-3)[Fuc(a1-2)Gal(b1-4)GlcNAc(b1-6)]GalNAc
# Method in brief: as §1
# [5] = target: Fuc(a1-2)[Gal(a1-3)]Gal(b1-4)[Fuc(a1-3)]GlcNAc
# Method in brief: as §1
# [6] = target: Fuc(a1-2)[GalNAc(a1-3)]Gal(b1-4)GlcNAc(b1-3)Gal(b1-4)GlcNAc
# Method in brief: as §1
# [7] = target: Fuc(a1-2)[GalNAc(a1-3)]Gal(b1-4)GlcNAc(b1-3)[Fuc(a1-2)[GalNAc(a1-3)]Gal(b1-4)GlcNAc(b1-6)]GalNAc
# Method in brief: as §1
# [8] = target: Fuc(a1-2)[GalNAc(a1-3)]Gal(b1-4)[Fuc(a1-3)]GlcNAc(b1-3)GalNAc
# Method in brief: as §1
# [9] = target: Fuc(a1-2)[GalNAc(a1-4)]Gal(b1-4)GlcNAc
# Method in brief: as §1
# [10] = target: Fuc(a1-3)[Gal(b1-4)]GlcNAc(b1-2)Man(a1-3)[Fuc(a1-3)[Gal(b1-4)]GlcNAc(b1-2)Man(a1-6)]Man(b1-4)GlcNAc(b1-4)[Fuc(a1-6)]GlcNAc
# Method in brief: as §1
# [11] = target: Fuc(a1-3)[Gal(b1-4)]GlcNAc(b1-3)Gal(b1-4)[Fuc(a1-3)]GlcNAc
# Method in brief: as §1
# [12] = target: Gal(a1-3)Gal(b1-3)GlcNAc(b1-3)GalNAc
# Method in brief: as §1
# [13] = target: Gal(b1-3)GlcNAc(a1-3)Gal(b1-4)GlcNAc
# Method in brief: as §1
# [14] = target: Gal(b1-3)GlcNAc(b1-6)[Gal(b1-3)]GalNAc
# Method in brief: as §1
# [15] = target: Gal(b1-3)[Fuc(a1-4)]GlcNAc(b1-2)Man(a1-3)[Gal(b1-3)[Fuc(a1-4)]GlcNAc(b1-2)Man(a1-6)]Man(b1-4)GlcNAc(b1-4)[Fuc(a1-6)]GlcNAc
# Method in brief: as §1
# [16] = target: Gal(b1-4)GlcNAc(b1-2)Man(a1-3)[GlcNAc(b1-4)][Gal(b1-4)GlcNAc(b1-2)Man(a1-6)]Man(b1-4)GlcNAc(b1-4)GlcNAc
# Method in brief: as §1
# [17] = target: Gal(b1-4)GlcNAc(b1-3)Gal(b1-4)GlcNAc(b1-2)Man(a1-3)[Gal(b1-4)GlcNAc(b1-3)Gal(b1-4)GlcNAc(b1-2)Man(a1-6)]Man(b1-4)GlcNAc(b1-4)GlcNAc
# Method in brief: as §1
# [18] = target: Gal(b1-4)GlcNAc(b1-3)Gal(b1-4)GlcNAc(b1-3)GalNAc
# Method in brief: as §1
# [19] = target: Gal(b1-4)GlcNAc(b1-3)Gal(b1-4)GlcNAc(b1-3)[Gal(b1-4)GlcNAc(b1-3)Gal(b1-4)GlcNAc(b1-6)]GalNAc
# Method in brief: as §1
# [20] = target: Gal3S(b1-3)[Fuc(a1-4)]GlcNAc
# Method in brief: as §1
# [21] = target: Gal3S(b1-4)Glc
# Method in brief: as §1
# [22] = target: Gal3S4S(b1-4)GlcNAc
# Method in brief: as §1
# [23] = target: Gal6S(b1-4)GlcNAc6S
# Method in brief: as §1
# [24] = target: GalNAc(a1-3)GalNAc
# Method in brief: as §1
# [25] = target: GalNAc(a1-3)GalNAc(b1-3)Gal(a1-4)Gal(b1-4)Glc
# Method in brief: as §1
# [26] = target: GalNAc(b1-3)Gal
# Method in brief: as §1
# [27] = target: GalNAc3S(b1-4)GlcNAc
# Method in brief: as §1
# [28] = target: GlcNAc(b1-3)Gal(b1-4)GlcNAc(b1-2)Man(a1-3)[GlcNAc(b1-3)Gal(b1-4)GlcNAc(b1-2)Man(a1-6)]Man(b1-4)GlcNAc(b1-4)GlcNAc
# Method in brief: as §1
# [29] = target: GlcNAc(b1-3)Gal(b1-4)GlcNAc(b1-3)Gal(b1-4)GlcNAc(b1-3)Gal(b1-4)GlcNAc(b1-2)Man(a1-3)[GlcNAc(b1-3)Gal(b1-4)GlcNAc(b1-3)Gal(b1-4)GlcNAc(b1-3)Gal(b1-4)GlcNAc(b1-2)Man(a1-6)]Man(b1-4)GlcNAc(b1-4)[Fuc(a1-6)]GlcNAc
# Method in brief: as §1
# [30] = target: GlcNAc(b1-3)Gal(b1-4)GlcNAc(b1-6)[GlcNAc(b1-3)Gal(b1-3)]GalNAc
# Method in brief: as §1
# [31] = target: GlcNAc(b1-3)[GlcNAc(b1-4)][GlcNAc(b1-6)]GlcNAc
# Method in brief: as §1
# [32] = target: GlcNAc(b1-4)GlcNAc(b1-4)GlcNAc(b1-4)GlcNAc(b1-4)GlcNAc
# Method in brief: as §1
# [33] = target: GlcNAc(b1-4)GlcNAc(b1-4)GlcNAc(b1-4)GlcNAc(b1-4)GlcNAc(b1-4)GlcNAc
# Method in brief: as §1
# [34] = target: Man(a1-3)[Man(a1-6)]Man(a1-6)[Man(a1-2)Man(a1-3)]Man(b1-4)GlcNAc(b1-4)GlcNAc
# Method in brief: as §1
# [35] = target: Man(a1-3)[Man(a1-6)]Man(b1-4)GlcNAc(b1-4)[Fuc(a1-6)]GlcNAc
# Method in brief: as §1
# [36] = target: MurNAc(b1-4)GlcNAc
# Method in brief: as §1
# [37] = target: Neu5Ac(a2-3)Gal(b1-3)GalNAc(b1-4)[Neu5Ac(a2-8)Neu5Ac(a2-3)]Gal(b1-4)Glc
# Method in brief: as §1
# [38] = target: Neu5Ac(a2-3)Gal(b1-3)GlcNAc(b1-3)Gal(b1-3)GlcNAc
# Method in brief: as §1
# [39] = target: Neu5Ac(a2-3)Gal(b1-4)GlcNAc(b1-3)Gal(b1-3)GlcNAc
# Method in brief: as §1
# [40] = target: Neu5Ac(a2-3)Gal(b1-4)GlcNAc(b1-3)Gal(b1-4)GlcNAc(b1-2)Man(a1-3)[Neu5Ac(a2-3)Gal(b1-4)GlcNAc(b1-3)Gal(b1-4)GlcNAc(b1-2)Man(a1-6)]Man(b1-4)GlcNAc(b1-4)GlcNAc
# Method in brief: as §1
# [41] = target: Neu5Ac(a2-3)Gal(b1-4)GlcNAc(b1-3)Gal(b1-4)GlcNAc(b1-3)Gal(b1-4)GlcNAc(b1-2)Man(a1-3)[Neu5Ac(a2-3)Gal(b1-4)GlcNAc(b1-3)Gal(b1-4)GlcNAc(b1-3)Gal(b1-4)GlcNAc(b1-2)Man(a1-6)]GalNAc
# Method in brief: as §1
# [42] = target: Neu5Ac(a2-3)[GalNAc(b1-4)]Gal(b1-4)GlcNAc
# Method in brief: as §1
# [43] = target: Neu5Ac(a2-3)[Neu5Ac(a2-6)]GalNAc
# Method in brief: as §1
# [44] = target: Neu5Ac(a2-6)Gal(b1-4)GlcNAc
# Method in brief: as §1
# [45] = target: Neu5Ac(a2-6)Gal(b1-4)GlcNAc(b1-3)Gal(b1-4)GlcNAc(b1-3)[Neu5Ac(a2-6)Gal(b1-4)GlcNAc(b1-3)Gal(b1-4)GlcNAc(b1-6)]GalNAc
# Method in brief: as §1
# [46] = target: Neu5Ac(a2-6)GalNAc
# Method in brief: as §1
# [47] = target: Neu5Ac(a2-8)Neu5Ac(a2-3)Gal(b1-3)GalNAc(b1-4)[Neu5Ac(a2-3)]Gal(b1-4)Glc
# Method in brief: as §1
# [48] = target: Neu5Ac(a2-8)Neu5Ac(a2-8)Neu5Ac(a2-3)[Gal(b1-3)GalNAc(b1-4)]Gal(b1-4)Glc
# Method in brief: as §1
# [49] = target: Neu5Ac(a2-8)Neu5Ac(a2-8)Neu5Ac(a2-3)[GalNAc(b1-4)]Gal(b1-4)Glc
# Method in brief: as §1
# [50] = target: Neu5Ac(b2-6)GalNAc
# Method in brief: as §1
# [51] = target: Neu5Ac9Ac(a2-3)Gal(b1-3)GlcNAc
# Method in brief: as §1
# [52] = target: Neu5Gc(a2-3)Gal(b1-4)GlcNAc(b1-3)Gal(b1-4)GlcNAc(b1-2)Man(a1-3)[Neu5Gc(a2-3)Gal(b1-4)GlcNAc(b1-3)Gal(b1-4)GlcNAc(b1-2)Man(a1-6)]Man(b1-4)GlcNAc(b1-4)GlcNAc
# Method in brief: as §1
# [53] = target: Neu5Gc(a2-3)Gal(b1-4)[Fuc(a1-3)]GlcNAc
# Method in brief: as §1
# [54] = target: Neu5Gc(a2-8)Neu5Gc(a2-3)Gal(b1-4)GlcNAc(b1-3)Gal(b1-4)GlcNAc
# Method in brief: as §1
binder,measurement,setting,value
LFA (Limax flavus) (protein) MSVLFLAASFLLLASFELVAAQGCPRQDPGDWIVIQRRLNADVNFYRGWADYKHGFGDLRCNFWLGNEKIHQLTSHGRYKLRVEFTFNNKSYFAEYSTFKILGEADKYKLQVGGYSGNAGDALTFHNGMAFSTNDRDNDADSIDCAKVYHGAWWYKTCHESNLNGKWGSKKYGEGLNWKAKTTFTATATSSLLKIKALK,glycan array binding signal (z-score),[1],0.702
same,glycan array binding signal (z-score),[2],-0.319
same,glycan array binding signal (z-score),[3],1.54
same,glycan array binding signal (z-score),[4],-0.186
same,glycan array binding signal (z-score),[5],-0.137
same,glycan array binding signal (z-score),[6],-0.192
same,glycan array binding signal (z-score),[7],-0.241
same,glycan array binding signal (z-score),[8],-0.214
same,glycan array binding signal (z-score),[9],3.52
same,glycan array binding signal (z-score),[10],-0.15
same,glycan array binding signal (z-score),[11],-0.217
same,glycan array binding signal (z-score),[12],0.016
same,glycan array binding signal (z-score),[13],-0.103
same,glycan array binding signal (z-score),[14],-0.21
same,glycan array binding signal (z-score),[15],0.669
same,glycan array binding signal (z-score),[16],0.181
same,glycan array binding signal (z-score),[17],2.97
same,glycan array binding signal (z-score),[18],2.68
same,glycan array binding signal (z-score),[19],2.39
same,glycan array binding signal (z-score),[20],-0.306
same,glycan array binding signal (z-score),[21],-0.271
same,glycan array binding signal (z-score),[22],-0.218
same,glycan array binding signal (z-score),[23],-0.066
same,glycan array binding signal (z-score),[24],3.66
same,glycan array binding signal (z-score),[25],13.1
same,glycan array binding signal (z-score),[26],-0.195
same,glycan array binding signal (z-score),[27],-0.277
same,glycan array binding signal (z-score),[28],-0.217
same,glycan array binding signal (z-score),[29],0.314
same,glycan array binding signal (z-score),[30],-0.285
same,glycan array binding signal (z-score),[31],-0.405
same,glycan array binding signal (z-score),[32],2.87
same,glycan array binding signal (z-score),[33],5.81
same,glycan array binding signal (z-score),[34],3.26
same,glycan array binding signal (z-score),[35],0.24
same,glycan array binding signal (z-score),[36],-0.363
same,glycan array binding signal (z-score),[37],-0.184
same,glycan array binding signal (z-score),[38],-0.139
same,glycan array binding signal (z-score),[39],-0.206
same,glycan array binding signal (z-score),[40],2.77
same,glycan array binding signal (z-score),[41],4.29
same,glycan array binding signal (z-score),[42],0.019
same,glycan array binding signal (z-score),[43],1.01
same,glycan array binding signal (z-score),[44],-0.176
same,glycan array binding signal (z-score),[45],2.5
same,glycan array binding signal (z-score),[46],-0.345
same,glycan array binding signal (z-score),[47],-0.229
same,glycan array binding signal (z-score),[48],-0.353
same,glycan array binding signal (z-score),[49],0.236
same,glycan array binding signal (z-score),[50],-0.284
same,glycan array binding signal (z-score),[51],-0.339
same,glycan array binding signal (z-score),[52],-0.166
same,glycan array binding signal (z-score),[53],-0.306
same,glycan array binding signal (z-score),[54],-0.237
